The full list was thinned out, with hits kept by preference.
CD40 NFkB inh: CD40 pathway inhibition in BL2 cells; hit rate 0.94% among 83,000; BL2 NF-kB luciferase reporter, CD40L-induced, 4 h; inhibition, % at 10 µM;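 active means mean inhibition of at least 50% with a set share of replicates also reaching that level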
Of the large screens only hits and unclear results are named; the others gave an inactive call; ! = not active in a repeat; [ ] = dose if it differs, or a comment.

C[C@H]1CN([C@@H](C)CO)C(=O)CCCn2cc(nn2)CO[C@H]1CN(C)C(=O)Nc1ccc(N2CCN(C)CC2)cc1	none
COc1ccc(N=C2NN=C(c3ccc4c(c3)OCCO4)CS2)cc1	none
O=C(CNC(=O)C1CCCCC1)OCC(=O)c1ccc(F)cc1	none
O=C(Nc1ccc(Cl)c(Cl)c1)N[C@@H]1CC[C@H](CCn2cc(C3CCCC3)nn2)O[C@@H]1CO	none
C/C=C/c1cccc(-c2nc(C(=O)NC3Cc4ccccc4C3)cc3c2[C@H](CCO)N(C(C)=O)C3)c1	none
CO[C@@H]1CC[C@H]2CCOc3ccc(C#N)cc3C(=O)N(C)[C@@H](C)C(=O)N(C)C[C@@H]1O2	none
C[C@@H]1CN([C@H](C)CO)C(=O)c2c(c3ccccc3n2C)-c2ccccc2CO[C@H]1CN(C)Cc1cccc(C(F)(F)F)c1	CD40 NFkB inh 76[25 µM]
CCCNC(=O)N1[C@H](CO)[C@H]2c3ccccc3N(C)C[C@H]21	none
O=C(Nc1ccc(C(F)(F)F)cc1)Nc1ccc2c(c1)[C@H]1C[C@@H](CC(=O)N3CCc4ccccc4C3)O[C@@H](CO)[C@H]1O2	CD40 NFkB inh 65[25 µM]
O=C(C[C@H]1C[C@H]2c3cc(NC(=O)Nc4ccc(C(F)(F)F)cc4)ccc3O[C@H]2[C@H](CO)O1)NCc1cccnc1	none
COc1ccccc1C(=O)COC(=O)c1cccs1	none
CCC(=O)N1CC2(CCN(Cc3ccc(Cl)cc3)CC2)c2c(n(C)c3cc(OC)ccc23)[C@H]1CO	none
COc1ccccc1C(=O)NCCC(=O)Nc1ccc(C)cn1	none
CCCN(CCC)CC1CCCCN1CCNC(=O)N1c2ccccc2C(=O)Nc2cccnc21 (centres undefined)	none
COc1ccc(C(=O)N2C[C@@H]3[C@H](c4ccccc42)[C@H](CO)N3C(=O)c2cccc(F)c2)cc1	none
C[C@@H]1CN([C@@H](C)CO)C(=O)c2c(c3ccccc3n2C)-c2ccccc2CO[C@H]1CN(C)Cc1cccc(F)c1	none
CCc1nc(N2[C@H](CO)[C@H](c3ccccc3-c3ccc(F)cc3)[C@@H]2C#N)sc1C	none
CCOC(=O)COc1ccc2nsnc2c1Cl	none
c1ccc(-c2ccccn2)nc1	none
COc1ccc(C#Cc2ccc([C@@H]3[C@H](CO)N4CCCCN(C)C[C@@H]34)cc2)cc1	none
O=C(C[C@H]1C=C[C@@H](NC(=O)NC2CCCC2)[C@@H](CO)O1)NCc1ccc(F)cc1	none
CN(C)c1ccc(NC(=O)c2ccc3c(c2)nnn3C)cc1	none
COc1cccc(NC(=O)N(C)C[C@H]2OCc3ccccc3-c3ccccc3C(=O)N([C@@H](C)CO)C[C@H]2C)c1	none
C[C@@H](N)C(=O)N[C@H]1CCC2C3CC=C4C[C@@H](O)CC[C@]4(C)C3CC[C@@]21C (some centres undefined)	none
C[C@@H]1CN([C@@H](C)CO)C(=O)c2c(c3ccccc3n2C)-c2ccccc2CO[C@H]1CN(C)Cc1ccc(C(F)(F)F)cc1	none
COc1cccc(-c2ccc(C3[C@@H]4CN(C(=O)C5CC5)C[C@H]3N4)cc2)c1 (some centres undefined)	CD40 NFkB inh 63!
COc1ccc(-c2ccc([C@H]3[C@@H](C#N)N(C(=O)NC4CCCC4)[C@@H]3CO)cc2)cc1	none
CC(C)(C)NC(=O)/C=C/c1cccs1	none
COc1ccc(OCC(=O)OCC(=O)NCc2ccco2)cc1	none
O=C(Cc1ccncc1)Nc1ccc2c(c1)[C@@H]1C[C@@H](CC(=O)N3CCc4ccccc4C3)O[C@@H](CO)[C@@H]1O2	none
Cc1ccc(S(=O)(=O)c2ccc([N+](=O)[O-])o2)cc1	CD40 NFkB inh 109
Cn1cc(/C=N/Nc2ccccc2)c2ccccc21	none
COc1ccc(CCNC(=O)COC(=O)c2cccs2)cc1	none
N#C[C@H]1[C@@H](c2ccc(/C=C/c3ccccc3)cc2)[C@@H](CO)N1C(=O)C1CC1	none
CCC(=O)O[C@]1(C(=O)CCl)[C@@H](C)C[C@H]2[C@@H]3CCC4=CC(=O)C=C[C@]4(C)[C@@]3(F)[C@@H](O)C[C@@]21C	CD40 NFkB inh 44.8
COc1cccc(-c2ccc(C3[C@@H]4CN(C(=O)C5CCC5)C[C@H]3N4)cc2)c1 (some centres undefined)	none
C[C@@H]1CN([C@H](C)CO)C(=O)c2ccccc2-c2ccccc2CO[C@H]1CN(C)S(=O)(=O)c1ccccc1	none
COC(=O)CN1C(=S)N(c2ccc(F)cc2)C(=O)C1CC(=O)Nc1ccccc1 (centres undefined)	none
COC(=O)c1ccc(CSc2cc(C)c3cc(C)cc(C)c3n2)o1	CD40 NFkB inh 55
CCC(=O)N1[C@H](CO)[C@@H](c2ccc(-c3ccc(F)cc3)cc2)[C@@H]1CNC(C)=O	none
COc1cc2c(cc1OC)C(=O)C(Br)CC2 (centres undefined)	CD40 NFkB inh 99.6
CC(=O)NCCc1ccc(C(=O)COC(=O)c2cccn2C)cc1	none
